The values that follow come from PubChem BioAssay AID1851 (National Center for Advancing Translational Sciences (NCATS), 2009).

Structures are written as SMILES. In all, about 16,000 compounds went through this assay and about 5,700 (36%) were called active. About 24% were inconclusive and are not listed. The list shows a part of the results. A number with no mark means an inactive call. Calls follow the shape of the dose curve; as a rule, active = well fitted curve in the direction sought with a large enough effect; inconclusive = small, poorly fitted or top-dose-only effect, or effect the other way; inactive = no such curve, though single readings can be large or run the other way.

As a reminder, the AC50 is the concentration giving half of the maximal activity seen.
% is scaled to controls: 0 for no effect and ±100 for the full control effect.

Chain of Cytochrome P450 1A2 (Homo sapiens) (P05177 whole entry, looked up): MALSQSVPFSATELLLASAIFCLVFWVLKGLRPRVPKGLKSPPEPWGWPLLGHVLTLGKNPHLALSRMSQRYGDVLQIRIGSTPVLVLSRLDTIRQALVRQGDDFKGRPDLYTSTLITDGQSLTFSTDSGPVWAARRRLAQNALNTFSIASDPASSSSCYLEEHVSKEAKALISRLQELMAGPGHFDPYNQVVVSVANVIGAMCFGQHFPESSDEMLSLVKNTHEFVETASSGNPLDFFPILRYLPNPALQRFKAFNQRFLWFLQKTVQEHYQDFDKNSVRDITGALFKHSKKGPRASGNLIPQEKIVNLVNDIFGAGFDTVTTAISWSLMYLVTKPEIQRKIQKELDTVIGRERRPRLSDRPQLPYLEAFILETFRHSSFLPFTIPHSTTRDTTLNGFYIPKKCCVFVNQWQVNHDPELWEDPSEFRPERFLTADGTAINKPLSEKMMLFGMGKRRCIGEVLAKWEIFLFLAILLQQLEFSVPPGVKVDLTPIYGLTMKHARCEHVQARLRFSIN

The experiment concerns the target Cytochrome P450 1A2 (Homo sapiens) (UniProt P05177). In words: Cytochrome panel assay with activity outcomes. Particulars: recombinant CYP, pro-luciferin dealkylation, luminescence, p450-cyp1a2; series mostly up to 57.1 µM; activity, negative = inhibition: at the top concentration.
For the molecule `O=C(CN1CCCC1)N/N=C/c1ccc(-c2cccc(Cl)c2)o1`, the AC50 is 8.91 µM (active). On the same count and under the same terms, the figure for `COCc1cc(=O)[nH]c2cc(NC(=O)C(F)(F)F)c(C)cc12` is 11.2 µM (active); for `Cc1cccc(NC(=S)NNC(=O)c2csc3c2CCCC3)c1` it is 8.91 µM (active). On to `CCN1C(=O)[C@H]2[C@H]3[C@H](O)[C@H](O)C/C(=N/OC[C@@H](O)[C@H]4O[C@H]5OC(C)(C)O[C@H]5[C@@H]4O)[C@@H]3CC[C@@H]2C1=O`, for which the activity, negative = inhibition is -1.85% [at 11.4 µM]. As for `O=C(O)Cc1cc(Cl)ccc1O`, the “activity, negative = inhibition” value was -16.6% [at 11.4 µM]. For `COc1cc(Cl)c(C)cc1NC(=O)CNC(=O)Cn1cnc2ccccc2c1=O`, the “activity, negative = inhibition” value was -7.13%. Take `CCOc1ccc(C(=O)O)cc1OC`: the “activity, negative = inhibition” value is -16.3%. With `O=C(O)CN(CCOCCOCCN(CC(=O)O)CC(=O)O)CC(=O)O`, the “activity, negative = inhibition” value was -12.6%.

`Cc1noc2ncnc(Oc3ccc4ccccc4c3)c12`: the concentration at half-maximal activity (AC50) is 8.91 µM (active). Turning to `CCNc1ncc2nc(C)c(=O)n(Cc3cccc(OC)c3)c2n1`, the AC50 is 3.16 µM (active).

On to `CO[C@@H](C(C)C)[C@@H](C)[C@@H]1OC(=O)C[C@@H]1O`, for which the “activity, negative = inhibition” value was -5.03% [at 11.4 µM]. Same read-out and setting: the figure for `CC1(C)O[C@@H]2C[C@H]3[C@H]4C[C@H](F)C5=CC(=O)C=C[C@@]5(C)[C@@H]4[C@H](O)C[C@]3(C)[C@]2(C(=O)CO)O1` is -10.8% [at 25.6 µM]. For `COc1ccc(CNc2ccnc(-c3ccccc3Cl)n2)c(OC)c1`, the AC50 is 5.01 µM (active). For the molecule `C[C@H]1CCCC2(CC[N+](C)(CCC[N+](C)(C)C)CC2)C1` (some centres undefined), the “activity, negative = inhibition” value is -9.21% [at 11.4 µM]. In the case of `Cc1cccc(N(CC(=O)NC2CCCC2)C(=O)c2cc3cc4cccc(C)c4nc3s2)c1C`, the “activity, negative = inhibition” value was -18.2%. As for `O=[N+]([O-])c1cc(/C=N/O)ccc1SCc1ccccc1`, the half-maximal activity concentration (AC50) is 0.891 µM (active). Same read-out and setting: as for `COc1ccc(CNc2cc(-c3cccc(NS(C)(=O)=O)c3)ncn2)c(OC)c1`, the figure is 15.8 µM (active). Regarding `N#Cc1cccc(-c2nc(NCc3cccs3)c3ccccc3n2)c1`, the half-maximal activity concentration (AC50) is 0.316 µM (active). Consider `Nc1nc2c(ncn2[C@@H]2C=C[C@@H](CO)C2)c(=O)[nH]1`, for which the “activity, negative = inhibition” value is -4.34% [at 11.4 µM].

Turning to `COc1ccc(Oc2ncc3nc(-c4cn(C)c5ccccc45)c(=O)n(C)c3n2)cc1`, the “activity, negative = inhibition” value was -15.1%. For `CSc1c(-c2ccccc2)nc2ccccc2c1C(=O)O`, the “activity, negative = inhibition” value was 10.1%. Regarding `OCCNc1nc2ccccc2[nH]1`, the “activity, negative = inhibition” value was -21.8%. As to `Cc1cccc2c1OCC/C2=N\NC(=O)COc1ccccc1`, the concentration at half-maximal activity (AC50) is 2.51 µM (active).

For the molecule `COCCNC(=O)c1ccc2c(c1)ncn2-c1ccc(F)c(F)c1`, the AC50 is 15.8 µM (active). Regarding `CC(C)=CCC/C(C)=C/CO/N=C1/C[C@@H](O)[C@@H](O)[C@@H]2[C@@H]3C(=O)N(Cc4ccc5c(c4)OCO5)C(=O)[C@H]3CC[C@@H]12`, the activity, negative = inhibition is -3.81% [at 11.4 µM]. Turning to `CCCCCC(=O)Nc1cc2[nH]c(=O)cc(COC)c2cc1C`, the “activity, negative = inhibition” value is -12.2%. On to `COc1ccc(COC(=O)N/N=C2/C[C@@H](O)[C@@H](O)[C@@H]3[C@@H]4C(=O)N([C@@H](C)c5ccccc5)C(=O)[C@H]4CC[C@@H]23)cc1`, for which the activity, negative = inhibition was -1.59% [at 11.4 µM]. Turning to `COc1cccc(-c2nccc(N(C)Cc3ccco3)n2)c1`, the half-maximal activity concentration (AC50) is 0.631 µM (active). For the molecule `CC(CCc1ccccc1)NC(=O)/C=C/c1ccccc1` (centres undefined), the concentration at half-maximal activity (AC50) was 12.6 µM (active).

In the case of `Cc1ccc(C(=O)Cn2nnc3c(sc4nc5c(c(-c6ccccc6)c43)CCC5)c2=O)cc1`, the “activity, negative = inhibition” value was -16.3%.

`COC(=O)C1=C(NC(=O)c2cccs2)CCS1`: the concentration at half-maximal activity (AC50) was 2.51 µM (active). As to `O=C1C=C(NCCc2cc(Br)c(O)c(Br)c2)C(=O)c2ncccc21`, the AC50 was 3.16 µM (active). Take `CCCCNC(=O)C(=O)NC(C)CCc1ccccc1` (centres undefined): the AC50 was 15.8 µM (active). Turning to `CN(C)c1ccc(N=Nc2cccc3ccoc23)cc1`, the AC50 was 0.251 µM (active).

Take `OC(CN1CCCCC1)CN1CCCCC1`: the “activity, negative = inhibition” value was -1%. On to `O=C(N/N=C1/C[C@@H](O)[C@@H](O)[C@@H]2[C@@H]3C(=O)N(Cc4ccccc4)C(=O)[C@H]3CC[C@H]12)OCc1ccccc1`, for which the activity, negative = inhibition is -7.17% [at 11.4 µM]. In the case of `COc1cccc(N(CC(=O)Nc2cccc(C(C)=O)c2)S(C)(=O)=O)c1`, the “activity, negative = inhibition” value is -23.4%. As to `CC(=O)Nc1ccc(-c2cc(-c3ccc(NC(C)=O)cc3)nc(-c3ccccc3)n2)cc1`, the “activity, negative = inhibition” value was 2.96%. As to `CN1CC[C@@]2(CCCN(C(=O)c3cccc(F)c3)C2)C1`, the “activity, negative = inhibition” value was 5.25%.

Turning to `CCN(CC)c1nc(Nc2ccccc2)nc(Oc2ccc(C(=O)OC)cc2)n1`, the AC50 is 12.6 µM (active). Regarding `O=C(C=C1SCCS1)/C=C/c1ccco1`, the AC50 is 11.2 µM (active). Same read-out and setting: as for `c1ccc2c(-c3c[nH]c4ccccc34)c3ccccc3nc2c1`, the figure is 3.16 µM (active); as for `CN(C)c1ncnc2ccc(-c3ccoc3)cc12`, 0.794 µM (active); as for `N#CC(C#N)=NNc1ccc2cn[nH]c2c1`, 1.26 µM (active). With `O=C(O)c1cc2c(cc1S(=O)(=O)O)[C@H]1[C@@H]([C@H]3[C@H]2[C@@]2(Cl)C(Cl)=C(Cl)[C@]3(Cl)C2(Cl)Cl)[C@]2(Cl)C(Cl)=C(Cl)[C@@]1(Cl)C2(Cl)Cl`, the activity, negative = inhibition was -14.5% [at 11.4 µM].

Regarding `CCSc1nnc(NC(=O)Cc2ccc(OC)c(OC)c2)s1`, the “activity, negative = inhibition” value is -25.9%. For the molecule `CCC(=O)N1CCN(c2ccc(NC(=O)c3cccs3)cc2)CC1`, the “activity, negative = inhibition” value is -9.21%. `COc1cc2cc3c(N)c(C(=O)Nc4sc(C)c(C)c4C#N)sc3nc2cc1OC`: the “activity, negative = inhibition” value is -27.6%. Consider `Cc1noc(C)c1-c1nc(N(C)C)c2ccccc2n1`, for which the half-maximal activity concentration (AC50) was 0.0398 µM (active). On to `C=C/C(C)=C/[C@]1(C)SC(=O)C(C)=C1O`, for which the AC50 result is “inactive”. For `CCOc1ccc(CSC(CC(=O)O)C(=O)O)cc1` (centres undefined), the “activity, negative = inhibition” value is -24.2%. With `COCCN1C(=O)C(=O)/C(=C(/O)c2cccc(OC)c2)C1c1ccco1` (centres undefined), the “activity, negative = inhibition” value is -13.8%. Same read-out and setting: as for `CCOC(=O)N1CCN(C(=O)c2oc3ccc(S(=O)(=O)N4CCCCC4)cc3c2C)CC1`, the figure is -2.68%.

On to `COC(=O)N1CCC2(CC1)CN(C(c1ccccc1)c1ccccc1)C2`, for which the “activity, negative = inhibition” value is -2.53%. As to `COc1ccc(OCCNS(=O)(=O)c2ccc3oc4ccccc4c3c2)cc1`, the AC50 is 2.82 µM (active). On to `c1ccc(Nc2ncncc2-c2ccoc2)cc1`, for which the concentration at half-maximal activity (AC50) is 1 µM (active). In the case of `COc1ccc2c(OC)c3ccoc3nc2c1OC`, the half-maximal activity concentration (AC50) was 0.0794 µM (active). The same measure, in the same setting: as for `COc1ccccc1-c1cc(NCc2cccs2)ncn1`, the figure is 1.58 µM (active); as for `Cc1cnc(CNc2ccnc(-c3ccccc3C)n2)cn1`, 12.6 µM (active).
